Rows were chosen to be rich in hits. Some 0.5% of all compounds tested hit in one or more screens of this group.
Tat transport: E. coli Tat export inhibitors, primary screen, MC4100, TorA-mCherry reporter, fluorescence, single point. inhibition, % at 10 µM. 0.036% of 340,000 active;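 active means mean replicate inhibition at least 50% and at least half of replicates individually reaching 50%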;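 further: exported cargo escapes ClpAP degradation while cytoplasmic cargo is degraded and loses fluorescence; 0% = median of neutral control wells and 100% = median of NaSCN control wells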
E coli growth-1: E. coli V3065 growth inhibition, primary screen, counter-screen for AddAB inhibitor project, absorbance, OD600; 18 h; 0.27% of 330,000 active; AID 449728, 2010; inhibition, % at 11.9 µM;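 active means inhibition above the campaign's mean inhibition across all tested compounds plus 3 SD, cut at about 9.9% in these data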;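 further: uninfected addAB+ strain grown without phage in ampicillin broth; 0% = DMSO wells and 100% = ciprofloxacin 0.95 µg/ml wells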
AddAB inh: growth inhibition of E. coli expressing H. pylori AddAB, primary screen, AddAB inhibitor project, absorbance; AID 435030, 2010; inhibition, % at 11.9 µM; 0.29% of 330,000 active; in the data active means inhibition above about 12%;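 further: 0% = vehicle wells of infected cells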
E coli growth-2: E. coli growth inhibition, primary screen, OD600; 0.21% of 330,000 active; OD600 absorbance (no concentration beside the values); Escherichia coli growth, 23 h; stronger effect = lower value;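 active means OD600 absorbance below the run mean of sample wells minus 3.6 SD, in any replicate, cut at about 0.56 in these data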
phage Ecoli inh: growth loss of phage-infected E. coli, primary screen, RecBCD inhibitor project, absorbance, with phage, HTS. inhibition, % at 11.9 µM. 0.26% of 360,000 active; in the data active means inhibition above about 11%
AddAB confirm: growth loss of phage-infected E. coli expressing H. pylori AddAB, confirmation, AddAB inhibitor project, absorbance, E. coli V3065, T4 phage, triplicate; inhibition, % at 11.9 µM; shares compounds with AddAB inh; AID 488942, 2010; OD; T4 phage with gene 2 nonsense mutations; 64% of 880 active;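 active means mean inhibition above a set limit taken from the earlier primary screen, cut at about 13% in these data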;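 further: higher means less bacterial growth since AddAB block lets phage replicate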
RecBCD counter: growth loss of RecBCD+ E. coli with mutant T4 phage, counter-screen for AddAB inhibitor project, absorbance, V66 E. coli; 73% of 880 active; OD growth; inhibition, % at 11.9 µM; shares compounds with AddAB inh;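 active means mean inhibition above the mean of solvent-only control wells plus 3 SD, cut at about 4% in these data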;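 further: optical density read after an 18 h incubation at 37 °C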
bact viab count: bacterial viability inhibition counter-screen, confirmation, counter-screen for AddAB inhibitor project, absorbance | 35% of 880 active | inhibition, % at 11.9 µM | shares compounds with AddAB inh | absorbance (AddAB counterscreen); in the data active means inhibition above about 25%
RecBCD conf: growth loss of phage-infected RecBCD+ E. coli, confirmation, RecBCD inhibitor project, absorbance, E. coli V66, T4 gene 2 phage; shares compounds with phage Ecoli inh; E. coli V66 + T4 2- phage, growth OD; inhibition, % at 11.9 µM; 45% of 890 active; AID 651982, 2013;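 active means mean inhibition over triplicates exceeding the hit threshold derived in the original primary screen, cut at about 11% in these data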
Ecoli viability: E. coli viability inhibition, counter-screen for RecBCD inhibitor project, absorbance, high throughput; shares compounds with phage Ecoli inh; absorbance (OD) growth; inhibition, % at 11.9 µM; 29% of 890 active; AID 651983, 2013; in the data active means inhibition above about 20%;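 further: E. coli strain V66 grown with compound alone and no phage infection; 0% = bacteria with DMSO vehicle only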
AddAB phage OD: growth loss of phage-infected AddAB-carrying E. coli, confirmation, counter-screen for RecBCD inhibitor project, absorbance, E. coli V3065, T4 phage. shares compounds with phage Ecoli inh. E. coli expressing H. pylori AddAB + T4 phage, OD growth; gene 2 mutant T4, recBCD-deleted host. inhibition, % at 11.9 µM. 45% of 890 active. AID 651984, 2013;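 active means mean inhibition above the solvent-only control wells' mean plus 3 SD, cut at about 22% in these data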;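 further: higher means less bacterial growth from phage killing when AddAB is blocked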
Active calls of the source: *; i = inactive; nt = no result given; ! = repeats disagree.

SMILES	Tat transport	E coli growth-1	AddAB inh	E coli growth-2	phage Ecoli inh	AddAB confirm	RecBCD counter	bact viab count	RecBCD conf	Ecoli viability	AddAB phage OD
COc1ccc(Cc2c(N)nc(C)nc2N)cc1	-6	-1	2	0.64	5	nt	nt	nt	nt	nt	nt
O=C(NNC(=O)c1cc(-c2ccncc2)nc2ccccc12)c1ccccc1O	-10	26*	29*	0.54	24*	18*	18*	15	12*	16	20
O=C(NC(=S)NNC(=O)c1cc2ccccc2cc1O)c1ccco1	-17	17*	15*	nt	20*	15*	24*	18	14*	17	20
O=C(CSc1ccc(-c2cccnc2)nn1)c1ccc([N+](=O)[O-])cc1	-4	0	1	0.64	3	nt	nt	nt	nt	nt	nt
CC(=O)N1CCN(c2cc3c(cc2F)c(=O)c(C(=O)O)cn3C2CC2)CC1	62*	101*	102*	0.067*	96*	99*	99*	99*	101*	102*	102*
C=CCNC(=O)c1cn(CC)c2cc(N3CCN(C(=O)c4ccco4)CC3)c(F)cc2c1=O	14	99*	99*	0.057*	25*	99*	19*	101*	12*	15	100*
Cn1nnnc1N=N/C(=N/Nc1ccccc1)c1ccccc1	-1	21*	25*	nt	20*	25*	23*	22	11*	10	15
CCn1cc(C(=O)NCCc2ccccc2)c(=O)c2cc(F)c(N3CCN(C)CC3)cc21	7	13*	21*	0.6	2	71*	0	22	nt	nt	nt
CCc1nnc(NS(=O)(=O)c2ccc(NC(=S)Nc3ccc(F)cc3)cc2)s1	6	9	15*	0.65	16*	-5	1	-1	3	2	8
O=C(NOCc1ccccc1)OCc1ccccc1	1	nt	nt	0.68	3	nt	nt	nt	nt	nt	nt
CCCCCCNC(=O)c1cn(CC)c2cc(N3CCN(C)CC3)c(F)cc2c1=O	79*	97*	98*	0.067*	98*	101*	100*	101*	101*	102*	101*
O=S(=O)(Nc1nccs1)c1ccc(Br)cc1	-4	1	4	0.64	4	nt	nt	nt	nt	nt	nt
O=S(c1cc(Cl)cc(Cl)c1O)c1cc(Cl)cc(Cl)c1O	nt	nt	nt	nt	10	nt	nt	nt	nt	nt	nt
C/C(=N\Nc1ccc([N+](=O)[O-])cc1)c1ccc(C#N)cc1	-1	2	3	nt	2	nt	nt	nt	nt	nt	nt
Nc1nc(F)nc2c1ncn2[C@@H]1O[C@H](CO)[C@@H](O)[C@H]1O	-1	75*	75*	nt	68*	74*	64*	77*	70*	63*	78*
Cc1ccc(C=NNC(=O)c2cccs2)s1	nt	nt	nt	0.65	nt	nt	nt	nt	nt	nt	nt
Cc1ccc2c(c1)n([O-])c1c([n+]2=O)CCCC1	-4	1	1	0.69	-1	nt	nt	nt	nt	nt	nt
O=C(C1=CC(c2ccc3c(c2)OCO3)CC(OCCCCO)O1)N1CCN(Cc2ccc3c(c2)OCO3)CC1 (stereo not given)	nt	nt	nt	0.65	nt	nt	nt	nt	nt	nt	nt
OCCN1CCN(CC(O)COc2ccc(C34CC5CC(CC(C5)C3)C4)cc2)CC1 (stereo not given)	5	-2	-1	nt	2	nt	nt	nt	nt	nt	nt
CC(C)(C)N1CC23C=CC(CC2C1=O)O3 (stereo not given)	nt	nt	nt	0.69	nt	nt	nt	nt	nt	nt	nt
C/C(=N\N=C1\NC(=O)C(CC(=O)O)S1)c1ccccn1 (stereo not given)	nt	17*	19*	nt	26*	26*	22*	24	22*	25*	28*
Fc1ccc(NC(=S)NCc2ccccc2Cl)cc1	-10	13*	14*	0.66	12*	36*	25*	35*	17*	24*	38*
CCc1nnc(NS(=O)(=O)c2ccc(N3C(=O)c4ccccc4C3=O)cc2)s1	-20	3	6	0.66	3	nt	nt	nt	nt	nt	nt
Nc1ncnc2c1ncn2[C@H]1CC[C@@H](CO)O1	14	75*	76*	0.36*	53*	94*	48*	89*	60*	55*	88*
Brc1ccc(N/N=C(/N=Nc2nn[nH]n2)c2ccccc2)cc1	15	30*	30*	nt	26*	22*	26*	25*	21*	23*	28*
CCCC=C(CCC)C(NC(=O)OCC(C)C)c1ccc(C(=O)OC)cc1 (stereo not given)	nt	nt	nt	0.65	nt	nt	nt	nt	nt	nt	nt
Nc1nc(N)c2cc(Sc3ccc4ccccc4c3)ccc2n1	nt	102*	98*	0.079*	63*	98*	72*	94*	70*	65*	95*
COc1ccc(S(=O)(=O)N(C)CC2Oc3c(NC(=O)Nc4ccc(C(F)(F)F)cc4)cccc3C(=O)N(C(C)CO)CC2C)cc1 (stereo not given)	nt	nt	nt	0.69	nt	nt	nt	nt	nt	nt	nt
O=C(NNC(=O)c1cc2ccccc2cc1O)Nc1ccc(Br)cc1	2	11*	15*	0.69	15*	14*	17*	14	7	7	9

Assay outcomes (PubChem BioAssay)
